Growth data for 38 compounds are collected here from PubChem BioAssay (NCI).

The panel holds about 83,000 compounds, 20% with a hit somewhere; the sample as a whole holds those more often.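 Note: values are percent growth. 100 is the growth of untreated cells, values between 100 and 0 indicate rising inhibition; between -100 and 0 indicates cell death.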 A number with no mark means an inactive call. Calls of active or inactive are those of the source. How the source made its calls: active means growth percent below 10; inactive means the rest.

The test has as its system SF-539 CNS. The test is described as follows: NCI-60 one-dose screen, 48 h (100 = growth as untreated, 0 = no growth, -100 = all killed). Conditions: 10 µM unless noted.
`COc1cc2[nH]c(C(=O)c3cc(OC)c(OC)c(OC)c3)c(N)c2cc1C#CC1CC1`: the growth is -38.7% (active).

As for `COc1cc2c(cc1OC)C(=O)/C(=C/c1cc(-c3ccc4c(c3)OCO4)n[nH]1)C2`, the growth was -80.9% (active).

For the compound `NS(=O)(=O)c1ccc(CCNC(=O)/C=C/c2ccc(Cl)cc2)cc1`, the growth is 101%.

As to `C/C(=N/NC(N)=S)C(=O)O`, the growth was 101%. As to `Cc1ccc(-c2ccc(Nc3ccccc3)nn2)cc1S(N)(=O)=O`, the growth is 82.3%. Consider `CCC(c1ccc(OC)cc1)C(CC)c1ccc(O)c(CN2CCCCC2)c1` (stereo not drawn), for which the growth is 69.3%. The value for `COc1cc(-c2cc(-c3nc4ccc(F)cc4[nH]3)[nH]n2)cc(OC)c1OC` was 52.6%; that for `COc1cccc(NC(=O)c2sc3nc4c(cc3c2N)C(=O)CCC4)c1` was -7.27% (active); that for `NC1(N)C=CC2=C(C=C1)C1(N)C3=C(C=CC(N)(N)C=C3)N2C2(N)C3=C(C=CC(N)(N)C=C3)N1C1=C2C=CC(N)(N)C=C1` was 73.4%. As for `COc1ccc(-c2nc3ccccn3c2-c2nc3ccc(Cl)cc3[nH]2)cc1`, the growth was 98.9%. For the compound `O=c1c(CNc2ccc(S(=O)(=O)Nc3nccs3)cc2)coc2ccccc12`, the growth is 107%.

In the case of `CN1CCN(c2nc(-c3cccc4ccccc34)nc3sc4c(c23)CCCCCC4)CC1`, the growth is 86%. The value for `COc1ccc2nc(-c3cc(-c4cc(OC)c(OC)c(OC)c4)n[nH]3)[nH]c2c1` was 34.4%; that for `COc1cccc(-c2nn(-c3ccccc3)cc2-c2ccnc(NCCNS(=O)(=O)c3ccc(Cl)cc3)c2)c1` was 54.1%; that for `O=S(=O)(NCCNc1cc(-c2cn(-c3ccccc3)nc2-c2cccc(O)c2)ccn1)c1ccc(C(F)(F)F)cc1` was 60.1%.

With `Cc1cc(C)c(NC(=O)c2sc3nc4c(cc3c2N)CCCC4)c(C)c1`, the growth was 26.9%. The same measure for `C/C(=N\Nc1cc(C)c2ccccc2n1)c1ccccn1`: -53.8% (active); for `C=C1C(=O)O[C@H]2[C@H]1CC/C(Cn1cc(-c3ccc(OC)cc3)nn1)=C\CC[C@@]1(C)O[C@@H]21`: -16.6% (active). Turning to `COC(=O)[C@]12CC[C@@H](C)[C@H](C)[C@@H]1C1=CC[C@@H]3[C@@]4(C)C[C@@H](OC(C)=O)[C@H](OC(C)=O)[C@@](C)(COC(C)=O)[C@@H]4[C@H](O)C[C@@]3(C)[C@]1(C)CC2`, the growth was 15.4%. The value for `COc1cccc(-c2nn(-c3ccccc3)cc2-c2ccnc(NCCCNS(=O)(=O)c3ccc(Cl)cc3)c2)c1` was 62.3%; that for `O=c1c(CNc2ccc(S(=O)(=O)Nc3ncccn3)cc2)coc2ccccc12` was 95.2%; that for `COc1ccc(-c2cc(/C=C/C(=O)c3ccc(OC)c(OC)c3)[nH]n2)cc1` was -50.7% (active). Consider `C#Cc1cc2c(N)c(C(=O)c3cc(OC)c(OC)c(OC)c3)[nH]c2cc1OC`, for which the growth is -23.6% (active). Take `O=S(=O)(NCCNc1cc(-c2cn(-c3ccccc3)nc2-c2cccc(O)c2)ccn1)c1ccc(F)cc1`: the growth was 44.4%. The value for `c1ccc2[nH]c(-c3cc(-c4ccc5c(c4)OCO5)n[nH]3)nc2c1` was 52.4%; that for `COc1cccc(-c2nn(-c3ccccc3)cc2-c2ccnc(NCCCNS(=O)(=O)c3cccc(F)c3)c2)c1` was 51.9%. On to `COc1cc(-c2cc(-c3nc4cc(Cl)c(Cl)cc4[nH]3)[nH]n2)cc(OC)c1OC`, for which the growth was 77.8%. The value for `Oc1cc(/C=C/c2nc(N3CCOCC3)c3cc(Cl)c(Cl)cc3n2)cc(O)c1O` was 94.1%. The value for `Cc1cc(Nc2ccc(F)cc2)nc(N2CCN(c3ccnc4cc(Cl)ccc34)CC2)n1` was 14%; that for `COc1ccc(/C=C/C(=O)NCC(C)O)cc1` (stereo not drawn) was 92.8%; that for `COc1ccc(-c2cc(/C=C/C(=O)c3ccc(N)cc3)[nH]n2)cc1` was 1.33% (active). As for `CSc1ccc(N(C)c2nc(C)nc3c2CCC3)cc1`, the growth is -16.1% (active). Turning to `OCCNc1nc(Nc2ccc(Cl)c(Cl)c2)nc2ccccc12`, the growth is 75.1%. The value for `COc1cc(-c2cc(-c3nc4ccccc4[nH]3)[nH]n2)cc(OC)c1OC` was 74.8%.

For the compound `O=C1CCN2C(=O)Nc3ccccc3C2C1` (stereo not drawn), the growth was 95.5%.

Consider `Cc1[c-]onc1C.Cc1[c-]onc1C.[Ag].[Ag].[NH-]S(=O)(=O)c1ccc(N=Nc2cc(N=Nc3ccc(S([NH-])(=O)=O)cc3)c3c(NC(=O)C(Cl)Cl)cccc3c2OC(=O)C(Cl)Cl)cc1`, for which the growth was 92.8%.

As to `Clc1ccc(Cn2cc(-c3nc4ccc(Br)nc4n3Cc3ccc(Cl)cc3)c3cccnc32)cc1`, the growth was 86%. The value for `COC(=O)[C@]12CC[C@@H](C)[C@H](C)[C@@H]1C1=CC[C@@H]3[C@@]4(C)C[C@@H](OC(C)=O)[C@H](O)[C@@](C)(COC(C)=O)[C@@H]4[C@H](O)C[C@@]3(C)[C@]1(C)CC2` was -85.1% (active).
